Source: PubChem (several laboratories)
3CLpro inhibitor: SARS-CoV 3CLpro protease inhibition; AID 1706; P0C6X7; inhibition, % at 6 µM; hit rate 0.14% among 290,000; recombinant SARS-CoV 3CLpro, quenched FRET peptide cleavage; in the data active = inhibition above about 12%
BJeLR lethal: kills HRASV12-expressing BJeLR cells; AID 1554; BJeLR (HRASV12) viability, CellTiter-Glo ATP luminescence, 48 h; hit rate 0.17% among 300,000; inhibition, % (no concentration beside the values); in the data active = inhibition above about 50%
MazEF act: activators of E. coli MazEF toxin-antitoxin RNase; FAM/BHQ RNA-DNA oligo cleavage fluorescence, 5 h; activation, % at 20 µM; hit rate 0.32% among 350,000; AID 504720; in the data active = activation above about 50%
Target sequence (P0AE70 whole entry, looked up): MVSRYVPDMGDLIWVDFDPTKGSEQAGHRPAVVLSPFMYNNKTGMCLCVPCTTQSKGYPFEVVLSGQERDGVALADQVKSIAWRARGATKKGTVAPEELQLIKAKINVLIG
DUSP3 inh: inhibitors of human VHR1 phosphatase (DUSP3); recombinant VHR phosphatase, pNPP absorbance; inhibition, % at 13.3 µM; hit rate 0.52% among 290,000; AID 1654; in the data active = inhibition above about 50%
Target sequence (P51452 whole entry, looked up): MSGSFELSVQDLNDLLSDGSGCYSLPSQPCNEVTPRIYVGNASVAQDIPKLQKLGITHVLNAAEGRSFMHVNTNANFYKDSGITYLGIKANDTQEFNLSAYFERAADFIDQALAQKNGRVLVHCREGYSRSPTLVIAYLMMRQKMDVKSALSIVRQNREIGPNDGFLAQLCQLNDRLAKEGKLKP
CCHF vOTU inh-1: CCHFV vOTU protease inhibition; Pep-AMC fluorescence; hit rate 0.55% among 370,000; AID 651958; inhibition, % at 11.5 µM; also: 0% = vehicle wells with enzyme and 100% = no enzyme wells
CCHF vOTU inh-2: CCHFV vOTU protease inhibition, confirmation. shares compounds with CCHF vOTU inh-1. Recombinant CCHFV vOTU, Pep-AMC fluorescence. inhibition, % at 11.5 µM. hit rate 17% among 1,900
An asterisk follows results filed as active; . = no result shown. A selection: hits, their analogues and other compounds. The true share with any hit is near 1.4%. Rule as the data show it, unless noted: active = inhibition above about 30%; inactive = the rest.

SMILES | 3CLpro inhibitor | BJeLR lethal | MazEF act | DUSP3 inh | CCHF vOTU inh-1 | CCHF vOTU inh-2
O=C(c1ccco1)[C@@H]1[C@@H]2C(=O)N(c3ccc(Br)cc3)C(=O)[C@@H]2C2c3ccccc3C=CN21 (stereo partly drawn) | -1 | . | -5 | 22 | 93* | 84*
O=S(=O)(Nc1ccc(NS(=O)(=O)c2ccccc2)c2ccccc12)c1ccccc1 | . | . | 5 | . | 24 | .
COC(=O)[C@]12C[C@H](CC(=O)N3CCOCC3)C(=O)N(Cc3ccc(Cl)cc3Cl)C1=C[C@H](C1CCCC1)O[C@@H]2C | . | . | . | . | 20 | .
C=CCOc1ccc(C(c2c(C(=O)O)[nH]c3ccccc23)c2c(C(=O)O)[nH]c3ccccc23)cc1 | 5 | 1 | -17 | 6 | 51* | -2
COC(=O)[C@]12C[C@H](CC(=O)NCC3CCCCC3)C(=O)N(CCc3ccc(OC)c(OC)c3)C1=C[C@H](C(C)(C)C)O[C@@H]2C | . | . | . | . | 31* | 19
Oc1c(Br)cc(Br)cc1CNc1cccc2cccnc12 | 4 | 6 | 12 | 12 | 116* | 12
C=CCOC(=O)N1CCN(C(=O)c2ccc3nc(C)n(C4CCCC4)c3c2)CC1 | . | . | . | . | 10 | .
Cn1c(COc2ccccc2)nnc1SCC(=O)Nc1ccc(S(=O)(=O)Nc2nccs2)cc1 | . | . | . | . | 5 | .
CC(c1ccco1)N(Cc1ccco1)C(=O)Nc1ccccc1 (stereo not drawn) | 4 | 0 | -2 | 15 | 34* | -20
O=C(CCN1C(=O)/C(=C\c2ccco2)SC1=S)Nc1ccc(C(=O)O)c(O)c1 | 7 | -6 | -2 | -9 | 34* | 6
CCCCOc1cc(NCc2ccccc2)c2ncn(C(C)C)c2c1 | . | . | -5 | . | 37* | 10
C=CCC[C@@H](Cc1ccc(F)cc1)C(=O)OC[C@@H](NC(=O)[C@@H](CC=C)CC(=O)N(CCO)Cc1ccccc1)c1ccccc1 | . | . | -12 | . | 34* | 4
O=C(C[N+]12CC[N+](CC(=O)c3ccc(F)cc3)(CC1)CC2)c1ccc(F)cc1 | 7 | 7 | 4 | 21 | 25 | .
Cc1ccccc1CNC(=O)C1CCC(CNS(=O)(=O)c2cccc3cccnc23)CC1 (stereo not drawn) | . | . | . | . | 7 | .
CC(C)=CCC/C(C)=C/CN1CC(=O)N2[C@H](C[C@@]3(n4ccc5ccccc54)c4ccccc4N(S(=O)(=O)c4ccccc4)[C@@H]23)C1=O | . | . | . | . | 5 | .
O=c1[nH]nc(CNc2ccc(O)cc2)c2ccccc12 | 2 | 2 | 444* | 6 | 53* | -16
Cc1ccc(-n2c3nc(=O)[nH]c(=O)c-3cc3cc([N+](=O)[O-])ccc32)cc1C | 1 | -2 | -4 | 12 | 31* | -4
O=c1ccc2cc3c([nH]c4ccc(Br)cc43)oc-2c1O | 5 | 12 | . | -9 | 32* | 9
COC(=O)C1CN(Cc2cn(Cc3ccc(C)cc3)nn2)CCS(=O)(=O)N1Cc1ccc(OC)cc1 (stereo not drawn) | . | . | . | . | 2 | .
COc1ccc(N=c2oc3cc(O)ccc3cc2C(=O)NCC2CCCO2)cc1 (stereo not drawn) | 1 | -3 | 4 | 8 | -103 | .
Cc1cccc(NC2=C(NC(=O)c3ccccc3)C(=O)c3ccccc3C2=O)c1 | 5 | -3 | 7 | 26 | 68* | 37*
CCOC(=O)c1c(-c2ccccc2)[nH]c2ccc(O)cc12 | 1 | 1 | 5 | 5 | 34* | -17
O=C(O)CN1C(=O)/C(=C\c2cccc(OCc3ccc(F)cc3)c2)SC1=S | 11 | -3 | -3 | -11 | 36* | 28
O=S(=O)(c1cccc(NC(=S)N2CCN(c3ccccc3F)CC2)c1)C(F)F | 3 | -4 | -2 | 12 | 4 | .
Cc1oc2c(cc(NS(=O)(=O)c3ccc(F)cc3)c3ccccc32)c1C(=O)O | 8 | 7 | -48 | -4 | 30* | -10
SMILES | 3CLpro inhibitor | BJeLR lethal | MazEF act | DUSP3 inh | CCHF vOTU inh-1 | CCHF vOTU inh-2
COc1nc(-c2ccccc2)cc(-c2ccc(OC)c(OC)c2)n1 | 2 | -4 | 19 | 16 | 4 | .
OC(c1ccc(Cl)c(Cl)c1)c1ncc(-c2ccc(C(F)(F)F)cc2)[nH]1 (stereo not drawn) | . | . | . | . | 35* | -6
Cc1cc2c(C(C)C)c(O)c(O)c(C=O)c2c(O)c1-c1c(C)cc2c(C(C)C)c(O)c(O)c(C=O)c2c1O | 5 | . | . | 16 | 63* | 31*
CN(Cc1ccco1)C(=O)C1CCCN(c2ncnc3c2nc2n3CCCCC2)C1 (stereo not drawn) | -1 | -8 | 0 | 27 | 5 | .
C=CC[C@@H](CC(=O)N(CCO)Cc1ccccc1)C(=O)NC[C@H](OC(=O)[C@@H](CC=C)CC(=O)OC(C)(C)C)c1ccccc1 | . | . | 5 | . | 37* | 11
CCOC(=O)[C@]12CCCCC/C=C\1N(CCc1ccc(Cl)cc1)C(=O)[C@H]2CC(=O)N1CCCCC1 | . | . | . | . | 10 | .
CCOC(=O)c1csc(NC(=O)C2CCCN(S(=O)(=O)c3cc(OC)ccc3OC)C2)n1 (stereo not drawn) | . | . | . | . | -3 | .
